Measured values published in PubChem BioAssay (EPA / NIEHS).
Active and inactive are the calls of the source. Rule for the calls: active = hit-call score of the fitted dose curve at least 0.9, where 1 is the maximum; inactive = score below 0.9.

Columns and labels:
Settings in all cases: primary human HUVEC with PBMC; actives raise or lower the signal
[1] = read-out: Macrophage colony-stimulating factor (MCSF), CSF1 (gene 1435); experiment: BSK_LPS_MCSF: BioMAP Diversity Plus: LPS Assay for Macrophage colony-stimulating factor (MCSF) Biomarker Activity (AID 2283083)
Summary of the method: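 Compound is added to a human vascular primary co-culture of umbilical vein endothelium and blood mononuclear cells. After 24 h, M-CSF is quantified by ELISA. Signal changes are fitted in both directions against DMSO.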

[2] = read-out: Tissue Factor, F3 (gene 2152); experiment: BSK_LPS_TissueFactor: BioMAP Diversity Plus: LPS Assay for Tissue Factor Biomarker Activity (AID 2283084)
Summary of the method: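 In this co-culture system of umbilical vein endothelium with PBMC, stimulated with LPS, cell-surface CD142 is detected by ELISA at 24 h. Endpoint values derive from bidirectional fitting, DMSO serving as baseline.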

[3] = read-out: Tumor necrosis factor (Homo sapiens) (UniProt P01375); experiment: BSK_LPS_TNFa: BioMAP Diversity Plus: LPS Assay for Tumour Necrosis Factor alpha (TNFa) Biomarker Activity (AID 2283085);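 for AC50: TNFa protein level quantified by ELISA in the co-culture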
Summary of the method: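 TNFa was quantified by ELISA in LPS-activated co-cultures of human endothelial cells and PBMC, 24 h post-dosing. Both increases and decreases versus DMSO were fitted.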

[4] = read-out: Vascular cell adhesion molecule 1 (VCAM1), VCAM1 (gene 7412); experiment: BSK_LPS_VCAM1: BioMAP Diversity Plus: LPS Assay for Vascular cell adhesion molecule 1 (VCAM1) Biomarker Activity (AID 2283086)
Summary of the method: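 VCAM-1 quantified by ELISA in an LPS-activated co-culture of human endothelial cells and peripheral blood mononuclear cells, read 24 h post-treatment. Fitted in both directions versus DMSO; parallel SRB staining flags overt cytotoxicity.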

CD38, CD38 (gene 952) = experiment: BSK_SAg_CD38: BioMAP Diversity Plus: SAg Assay for CD38 Biomarker Activity (AID 2283087)
Summary of the method: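 CD38 quantified by ELISA (fluorescence) in a superantigen-activated endothelial cell–PBMC co-culture at 24 h post-dose. Activity fitted in both directions relative to DMSO; parallel SRB and Alamar Blue cytotoxicity read-outs.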

CD69, CD69 (gene 969) = experiment: BSK_SAg_CD69: BioMAP Diversity Plus: SAg Assay for CD69 Biomarker Activity (AID 2283089);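 for AC50: cell surface CD69 protein quantified by ELISA with fluorescence detection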
Summary of the method: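 Values derive from bidirectional fitting relative to DMSO vehicle. Cells: umbilical vein endothelium plus peripheral blood mononuclear cells, treated 24 h before fluorescent ELISA for CD69.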

[5] = read-out: Monocyte Chemoattractant Protein-1 (MCP1), CCL2 (gene 6347); experiment: BSK_SAg_MCP1: BioMAP Diversity Plus: SAg Assay for Monocyte Chemoattractant Protein-1 (MCP1) Biomarker Activity (AID 2283090)
Summary of the method: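 Values derive from bidirectional fitting of ELISA-measured MCP1 against DMSO controls. Readings were taken 24 h after dosing human vascular endothelial cells co-cultured with peripheral blood mononuclear cells under superantigen stimulation.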

[6] = read-out: E-selectin (Homo sapiens) (UniProt P16581); experiment: BSK_SAg_Eselectin: BioMAP Diversity Plus: SAg Assay for Eselectin Biomarker Activity (AID 2283091)
Summary of the method: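 Primary human endothelial cells and peripheral blood mononuclear cells were co-cultured and exposed to chemical for 24 hours. E-selectin levels were then quantified by ELISA, with bidirectional curve fitting normalised to DMSO controls.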

[7] = read-out: Monokine induced gamma interferon (MIG), CXCL9 (gene 4283); experiment: BSK_SAg_MIG: BioMAP Diversity Plus: SAg Assay for Monokine induced gamma interferon (MIG) Biomarker Activity (AID 2283092)
Summary of the method: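 Values reflect bidirectional fitting of ELISA-measured MIG against DMSO vehicle, taken 24 h after dosing of a co-culture of human umbilical vein endothelial cells and peripheral blood mononuclear cells.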

CD40, CD40 (gene 958) = experiment: BSK_SAg_CD40: BioMAP Diversity Plus: SAg Assay for CD40 Biomarker Activity (AID 2283088)
Summary of the method: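 Fluorescence ELISA read-out of CD40 from umbilical vein endothelium plus peripheral blood mononuclear cells, sampled 24 h after dosing. Values come from bidirectional curve fitting with DMSO as baseline.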

E-selectin (Homo sapiens), sequence (P16581 whole entry, looked up): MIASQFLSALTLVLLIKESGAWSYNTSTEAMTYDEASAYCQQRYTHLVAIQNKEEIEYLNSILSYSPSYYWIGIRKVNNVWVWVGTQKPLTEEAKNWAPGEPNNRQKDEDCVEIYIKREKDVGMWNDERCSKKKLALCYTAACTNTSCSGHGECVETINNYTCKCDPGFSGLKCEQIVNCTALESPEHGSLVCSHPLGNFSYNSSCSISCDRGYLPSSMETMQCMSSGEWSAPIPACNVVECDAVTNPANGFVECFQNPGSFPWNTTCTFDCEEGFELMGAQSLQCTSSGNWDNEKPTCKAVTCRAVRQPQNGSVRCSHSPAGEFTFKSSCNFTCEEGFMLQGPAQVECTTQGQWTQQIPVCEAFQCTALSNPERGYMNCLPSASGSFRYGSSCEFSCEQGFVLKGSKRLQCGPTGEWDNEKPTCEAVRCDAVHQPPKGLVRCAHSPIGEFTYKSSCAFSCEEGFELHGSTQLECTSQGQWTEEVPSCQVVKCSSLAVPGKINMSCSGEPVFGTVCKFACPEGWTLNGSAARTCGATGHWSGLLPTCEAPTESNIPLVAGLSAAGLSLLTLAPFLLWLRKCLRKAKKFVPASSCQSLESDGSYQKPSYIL
Tumor necrosis factor (Homo sapiens), sequence (P01375 whole entry, looked up): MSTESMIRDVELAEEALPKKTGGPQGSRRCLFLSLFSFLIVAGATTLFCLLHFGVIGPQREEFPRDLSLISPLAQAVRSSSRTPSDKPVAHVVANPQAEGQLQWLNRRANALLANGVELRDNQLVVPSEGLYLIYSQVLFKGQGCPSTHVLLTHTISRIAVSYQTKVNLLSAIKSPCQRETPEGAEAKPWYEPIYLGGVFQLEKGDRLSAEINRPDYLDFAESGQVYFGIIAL

O=C1CCCCCN1
outcome [1]: inactive
outcome [2]: inactive
outcome [3]: inactive
outcome [4]: inactive
outcome (CD38, CD38 (gene 952)): inactive
outcome (CD69, CD69 (gene 969)): inactive
outcome [5]: inactive
outcome [6]: inactive
outcome [7]: inactive

NC(=O)NO
outcome [1]: inactive
outcome [2]: inactive
outcome [3]: inactive
outcome [4]: inactive
outcome (CD38, CD38 (gene 952)): inactive
outcome (CD69, CD69 (gene 969)): inactive
outcome [5]: inactive
outcome [6]: inactive
outcome [7]: inactive

CCOCCOCCOCCO
outcome [1]: inactive
outcome [2]: inactive
outcome [3]: inactive
outcome [4]: inactive
outcome (CD38, CD38 (gene 952)): inactive
outcome (CD69, CD69 (gene 969)): inactive
outcome [5]: inactive
outcome [6]: inactive
outcome [7]: inactive

CC(C)(O)c1coc(S(=O)(=O)NC(=O)Nc2c3c(cc4c2CCC4)CCC3)c1
outcome [1]: inactive
outcome [2]: inactive
AC50 [3]: 0.405 µM (active)
outcome [4]: inactive
outcome (CD38, CD38 (gene 952)): inactive
outcome (CD40, CD40 (gene 958)): inactive
outcome (CD69, CD69 (gene 969)): inactive
outcome [5]: inactive
outcome [6]: inactive
outcome [7]: inactive

CCN(C(=O)c1cc(C)cc(OC[C@H](C)Nc2ccncc2)c1)C(C)C
outcome [1]: inactive
outcome [2]: inactive
outcome [3]: inactive
outcome [4]: inactive
outcome (CD38, CD38 (gene 952)): inactive
outcome (CD40, CD40 (gene 958)): inactive
outcome (CD69, CD69 (gene 969)): inactive
outcome [5]: inactive
outcome [6]: inactive
outcome [7]: inactive

Cc1c(-c2cccnc2)c2ccccc2n1CCCCC(=O)O
outcome [1]: inactive
outcome [2]: inactive
outcome [3]: inactive
outcome [4]: inactive
outcome (CD38, CD38 (gene 952)): inactive
outcome (CD40, CD40 (gene 958)): inactive
outcome (CD69, CD69 (gene 969)): inactive
outcome [5]: inactive
outcome [6]: inactive
outcome [7]: inactive

Cn1c(=O)c2c(ncn2C)n(C)c1=O
outcome [1]: inactive
outcome [2]: inactive
outcome [3]: inactive
outcome [4]: inactive
outcome (CD38, CD38 (gene 952)): inactive
outcome (CD40, CD40 (gene 958)): inactive
outcome (CD69, CD69 (gene 969)): inactive
outcome [5]: inactive
outcome [6]: inactive
outcome [7]: inactive

CC(=O)OCCC(C)C
outcome [1]: inactive
outcome [2]: inactive
outcome [3]: inactive
outcome [4]: inactive
outcome (CD38, CD38 (gene 952)): inactive
outcome (CD40, CD40 (gene 958)): inactive
outcome (CD69, CD69 (gene 969)): inactive
outcome [5]: inactive
outcome [6]: inactive
outcome [7]: inactive

Cc1ccc(C)c(O)c1
outcome [1]: inactive
outcome [2]: inactive
AC50 [3]: 0.796 µM (active)
outcome [4]: inactive
outcome (CD38, CD38 (gene 952)): inactive
outcome (CD69, CD69 (gene 969)): inactive
outcome [5]: inactive
outcome [6]: inactive
outcome [7]: inactive

CC1=CC(=O)CC(C)(C)C1
outcome [1]: inactive
outcome [2]: inactive
outcome [3]: inactive
outcome [4]: inactive
outcome (CD38, CD38 (gene 952)): inactive
outcome (CD69, CD69 (gene 969)): inactive
outcome [5]: inactive
outcome [6]: inactive
outcome [7]: inactive

C1=CCCC=CCCC=CCC1
outcome [1]: inactive
outcome [2]: inactive
outcome [3]: inactive
outcome [4]: inactive
outcome (CD38, CD38 (gene 952)): inactive
outcome (CD69, CD69 (gene 969)): inactive
outcome [5]: inactive
outcome [6]: inactive
outcome [7]: inactive

CNS(=O)(=O)c1cc(C(=O)N2CCC(CCN3C4CCC3CC(n3c(C)nc5ccccc53)C4)(c3cccc(F)c3)CC2)c(Cl)cc1F (configuration not stated)
AC50 [1]: 18.3 µM (active)
outcome [2]: inactive
outcome [3]: inactive
AC50 [4]: 5.99 µM (active)
AC50 (CD38, CD38 (gene 952)): 28.9 µM (active)
AC50 (CD69, CD69 (gene 969)): 20 µM (active)
AC50 [5]: 27.5 µM (active)
outcome [6]: inactive
outcome [7]: inactive

COCCOCCOCCOC
outcome [1]: inactive
outcome [2]: inactive
outcome [3]: inactive
outcome [4]: inactive
outcome (CD38, CD38 (gene 952)): inactive
outcome (CD69, CD69 (gene 969)): inactive
outcome [5]: inactive
outcome [6]: inactive
outcome [7]: inactive

CC(C)=CCCC(C)=CC=O
outcome [1]: inactive
outcome [2]: inactive
outcome [3]: inactive
AC50 [4]: 33.7 µM (active)
outcome (CD38, CD38 (gene 952)): inactive
outcome (CD40, CD40 (gene 958)): inactive
outcome (CD69, CD69 (gene 969)): inactive
outcome [5]: inactive
outcome [6]: inactive
outcome [7]: inactive

Cc1[nH]cnc1C[C@H]1CCc2c(C)c3ccccc3n2C1=O
AC50 [1]: 29.2 µM (active)
outcome [2]: inactive
AC50 [3]: 25.7 µM (active)
AC50 [4]: 32.9 µM (active)
AC50 (CD38, CD38 (gene 952)): 31.2 µM (active)
AC50 (CD40, CD40 (gene 958)): 29.8 µM (active)
AC50 (CD69, CD69 (gene 969)): 27.4 µM (active)
AC50 [5]: 27.8 µM (active)
AC50 [6]: 30.8 µM (active)
AC50 [7]: 31.9 µM (active)

CC/C(=C\C(=N/O)C(N)=O)C(C)[N+](=O)[O-] (configuration not stated)
outcome [1]: inactive
outcome [2]: inactive
outcome [3]: inactive
outcome [4]: inactive
outcome (CD38, CD38 (gene 952)): inactive
outcome (CD69, CD69 (gene 969)): inactive
outcome [5]: inactive
outcome [6]: inactive
outcome [7]: inactive

Nc1nc2ncc(CNc3ccc(C(=O)N[C@@H](CCC(=O)O)C(=O)O)cc3)nc2c(=O)[nH]1
outcome [1]: inactive
outcome [2]: inactive
outcome [3]: inactive
outcome [4]: inactive
outcome (CD38, CD38 (gene 952)): inactive
outcome (CD40, CD40 (gene 958)): inactive
outcome (CD69, CD69 (gene 969)): inactive
outcome [5]: inactive
outcome [6]: inactive
outcome [7]: inactive

CC(C)CCCCCCOC(=O)c1ccc(C(=O)OCCCCCCC(C)C)c(C(=O)OCCCCCCC(C)C)c1
outcome [1]: inactive
outcome [2]: inactive
outcome [3]: inactive
outcome [4]: inactive
outcome (CD38, CD38 (gene 952)): inactive
outcome (CD69, CD69 (gene 969)): inactive
outcome [5]: inactive
outcome [6]: inactive
outcome [7]: inactive

O=P(OC(CCl)CCl)(OC(CCl)CCl)OC(CCl)CCl
outcome [1]: inactive
outcome [2]: inactive
outcome [3]: inactive
outcome [4]: inactive
AC50 (CD38, CD38 (gene 952)): 30 µM (active)
AC50 (CD40, CD40 (gene 958)): 20 µM (active)
outcome (CD69, CD69 (gene 969)): inactive
AC50 [5]: 23.4 µM (active)
AC50 [6]: 20 µM (active)
outcome [7]: inactive

CCCCCCCCO
outcome [1]: inactive
outcome [2]: inactive
outcome [3]: inactive
outcome [4]: inactive
outcome (CD38, CD38 (gene 952)): inactive
outcome (CD69, CD69 (gene 969)): inactive
outcome [5]: inactive
outcome [6]: inactive
outcome [7]: inactive

CC(C)c1cccc(C(C)C)c1N1C(=O)c2ccc(O)cc2C1=O
AC50 [1]: 9.36 µM (active)
outcome [2]: inactive
outcome [3]: inactive
AC50 [4]: 10.1 µM (active)
AC50 (CD38, CD38 (gene 952)): 13.6 µM (active)
AC50 (CD40, CD40 (gene 958)): 18.9 µM (active)
AC50 (CD69, CD69 (gene 969)): 19.1 µM (active)
AC50 [5]: 37.1 µM (active)
AC50 [6]: 30.9 µM (active)
AC50 [7]: 32 µM (active)

O=C(O)CC(O)C(=O)O (configuration not stated)
outcome [1]: inactive
outcome [2]: inactive
outcome [3]: inactive
outcome [4]: inactive
outcome (CD38, CD38 (gene 952)): inactive
outcome (CD40, CD40 (gene 958)): inactive
outcome (CD69, CD69 (gene 969)): inactive
outcome [5]: inactive
outcome [6]: inactive
outcome [7]: inactive

O=C(O)c1cccc(Oc2ccccc2)c1
outcome [1]: inactive
outcome [2]: inactive
outcome [3]: inactive
outcome [4]: inactive
outcome (CD38, CD38 (gene 952)): inactive
outcome (CD40, CD40 (gene 958)): inactive
outcome (CD69, CD69 (gene 969)): inactive
outcome [5]: inactive
outcome [6]: inactive
outcome [7]: inactive

O=C(NS(=O)(=O)/C=C/c1ccccc1)c1ccc(F)cc1Cl
outcome [1]: inactive
outcome [2]: inactive
outcome [3]: inactive
outcome [4]: inactive
outcome (CD38, CD38 (gene 952)): inactive
AC50 (CD40, CD40 (gene 958)): 9.37 µM (active)
outcome (CD69, CD69 (gene 969)): inactive
outcome [5]: inactive
outcome [6]: inactive
outcome [7]: inactive

CCCCCCCCCCCCCCCO
AC50 [1]: 31 µM (active)
outcome [2]: inactive
AC50 [3]: 3.97 µM (active)
AC50 [4]: 32.4 µM (active)
AC50 (CD38, CD38 (gene 952)): 32.6 µM (active)
AC50 (CD69, CD69 (gene 969)): 31.7 µM (active)
AC50 [5]: 33.3 µM (active)
AC50 [6]: 33.5 µM (active)
outcome [7]: inactive

COCCOc1cc2cc(C(=O)NC3CCN(C(C)C)CC3)n(CC(=O)Nc3ccc(Cl)cn3)c2cn1
outcome [1]: inactive
outcome [2]: inactive
outcome [3]: inactive
outcome [4]: inactive
outcome (CD38, CD38 (gene 952)): inactive
outcome (CD69, CD69 (gene 969)): inactive
outcome [5]: inactive
outcome [6]: inactive
outcome [7]: inactive
